# Data reported in PubChem BioAssay (EPA / NIEHS).
# Inconclusive results are not listed. The source made the active and inactive calls. Rule for the calls: active = hit-call score of the fitted dose curve at least 0.9, where 1 is the maximum; inconclusive = response in the unintended direction; inactive = score below 0.9.
# Columns and labels:
# [1] = ACEA_AR_antagonist_AUC_viability: ACEA Biosciences xCELLigence Real-Time Cell Analysis on Androgen Receptor Antagonism for Viability (AID 2283776);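 note: 22Rv1 human prostate cancer cells growing on impedance electrode plates; area under impedance growth curve at 80 h after dosing as viability; hits lower the growth signal relative to DMSO meaning cytotoxicity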
# How it was run: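 Viability endpoint from label-free cell-index monitoring: 22Rv1 cultures treated with an eight-point 1:4 dilution series starting at 100 uM final, AUC at 80 h fitted against DMSO.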
# [2] = ACEA_ER_AUC_viability: ACEA Biosciences xCELLigence Real-Time Cell Analysis on Estrogen Receptor Agonism for Viability (AID 2283782);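 note: continuous compound exposure with impedance area under curve over 80 h; hit means loss of impedance signal meaning reduced cell growth or viability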
# How it was run: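 T-47D human breast cells in phenol red-free RPMI1640 with 10% charcoal-stripped FBS were dosed with an 8-point 1:4 dilution series from 100 uM top final concentration, in duplicate. Impedance-based growth was followed for 80 h; AUC analysed versus DMSO.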
# AR (gene 367) [3] = target: AR (gene 367) (UniProt P10275); assay: ACEA_AR_agonist_80hr: ACEA Biosciences xCELLigence Real-Time Cell Analysis on Androgen Receptor Agonism for Proliferation (AID 2283783);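 note: hits increase impedance growth signal above DMSO baseline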
# AR (gene 367), sequence (P10275 whole entry, looked up): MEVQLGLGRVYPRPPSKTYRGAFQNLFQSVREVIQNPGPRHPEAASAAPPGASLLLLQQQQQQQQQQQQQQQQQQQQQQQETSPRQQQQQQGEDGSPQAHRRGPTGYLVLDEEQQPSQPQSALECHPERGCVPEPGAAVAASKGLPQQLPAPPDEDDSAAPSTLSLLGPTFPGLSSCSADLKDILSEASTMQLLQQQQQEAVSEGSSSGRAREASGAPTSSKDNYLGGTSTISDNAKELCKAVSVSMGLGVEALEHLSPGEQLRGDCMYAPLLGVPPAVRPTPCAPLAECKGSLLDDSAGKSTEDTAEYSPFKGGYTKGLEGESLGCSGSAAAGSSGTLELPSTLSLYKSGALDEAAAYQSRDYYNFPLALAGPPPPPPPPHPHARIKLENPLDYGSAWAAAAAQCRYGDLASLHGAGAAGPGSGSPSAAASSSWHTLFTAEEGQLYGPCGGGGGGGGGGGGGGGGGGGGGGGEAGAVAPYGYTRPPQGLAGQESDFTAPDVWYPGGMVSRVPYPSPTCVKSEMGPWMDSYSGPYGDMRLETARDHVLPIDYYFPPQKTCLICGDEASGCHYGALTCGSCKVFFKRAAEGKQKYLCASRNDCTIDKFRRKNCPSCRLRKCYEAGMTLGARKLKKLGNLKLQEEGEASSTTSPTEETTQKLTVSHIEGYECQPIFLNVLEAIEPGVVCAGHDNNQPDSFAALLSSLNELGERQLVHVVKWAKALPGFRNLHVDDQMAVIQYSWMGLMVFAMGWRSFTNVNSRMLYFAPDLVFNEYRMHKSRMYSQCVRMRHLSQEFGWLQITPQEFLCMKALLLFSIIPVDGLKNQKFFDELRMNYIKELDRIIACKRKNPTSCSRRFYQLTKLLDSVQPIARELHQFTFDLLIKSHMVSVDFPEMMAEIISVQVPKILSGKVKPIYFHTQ
# How it was run: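 22Rv1 human prostate cancer cells were seeded after preconditioning in assay medium and monitored overnight, then dosed in an eight-point 1:4 dilution series from 100 uM (≤0.5% DMSO). Impedance-based growth was read at 80 h, gain-of-signal versus DMSO.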
# [4] = STM_H9_NormalizedViability: Cytotoxicity Assessment at 120 hours in the Stemina devTOX quickPredict H9 human embryonic stem cell (hESC)-based Assay (AID 2283784)
# How it was run: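 Chemicals are tested blinded on H9 human embryonic stem cells in the pluripotent state, with medium exchanged daily. After background correction, fluorescence from CellTiter-Fluor is scaled against 0.1% DMSO wells, and decreases are scored.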
# AR (gene 367) [5] = target: AR (gene 367) (UniProt P10275); assay: ACEA_AR_antagonist_80hr: ACEA Biosciences xCELLigence Real-Time Cell Analysis on Androgen Receptor Antagonism for Proliferation (AID 2283787);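 note: hits lower the impedance growth signal relative to DMSO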
# How it was run: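 Impedance readout (RT-CES), 80 h post-dose; loss-of-signal vs DMSO baseline. 22Rv1 cells in assay medium. Compounds: 8-pt 1:4 series, max 100 uM final, up to 0.5% DMSO; n = 2.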
# [6] = ACEA_AR_agonist_AUC_viability: ACEA Biosciences xCELLigence Real-Time Cell Analysis on Androgen Receptor Agonism for Viability (AID 2283775);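 for AC50: viability read 80 hours after compound addition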
# How it was run: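 Read-out is area under the impedance curve at 80 h post-dose in 22Rv1 cells, with DMSO as baseline and signal loss taken as reduced viability. Compounds ran in duplicate from 100 uM final.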
smiles,measurement,setting,value
CC(=O)OCC(COC(C)=O)OC(C)=O,outcome,[1],inactive
same,outcome,[2],inactive
O=C(Oc1ccccc1)c1cccc(C(=O)Oc2ccccc2)c1,outcome,[1],inactive
same,outcome,AR (gene 367) [3],inactive
same,outcome,[4],inactive
same,outcome,AR (gene 367) [5],inactive
NCCOCCOCCN,outcome,[6],inactive
same,outcome,[1],inactive
same,outcome,AR (gene 367) [5],inactive
CC(COCC(C)OC(=O)c1ccccc1)OC(=O)c1ccccc1 (stereo not drawn),outcome,[1],inactive
same,outcome,[4],inactive
O=C(O)c1cccnc1,outcome,[6],inactive
same,outcome,[1],inactive
same,outcome,[2],inactive
same,outcome,[4],inactive
O=C(NS(=O)(=O)/C=C/c1cccs1)c1ccc(F)cc1Br,AC50,[6],3.38 µM (active)
same,AC50,[1],3.42 µM (active)
same,AC50,AR (gene 367) [5],3.96 µM (active)
CC(=O)OC1CC(C)OC(C)O1 (stereo not drawn),outcome,[2],inactive
C#CC(O)C(CC)CCCC (stereo not drawn),outcome,[6],inactive
same,outcome,[1],inactive
same,outcome,AR (gene 367) [3],inactive
CCCCCCCC(=O)OC,AC50,[6],13.9 µM (active)
same,outcome,[1],inactive
same,outcome,[2],inactive
CC(C)OC(=O)C(C)(C)Oc1ccc(C(=O)c2ccc(Cl)cc2)cc1,AC50,[6],35.4 µM (active)
same,AC50,[1],41.2 µM (active)
same,outcome,AR (gene 367) [3],inactive
same,AC50,AR (gene 367) [5],53.4 µM (active)
CCCCCCCCCC[N+](C)(C)[O-],outcome,[6],inactive
same,outcome,[1],inactive
same,outcome,[4],inactive
same,outcome,AR (gene 367) [5],inactive
